The nature of assay [1]: qHTS assay to identify small molecule agonists of the hypoxia (HIF-1) signaling pathway (AID 1224846; active = well fitted activation curve with a large enough effect in the signal ratio in the repeat runs, not every such curve was filed as active; the % refers to the signal ratio). In short, it runs like this:
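Reporter induction in HRE-bla ME-180 cells is taken as agonism: cells sit 5 hrs after plating, receive compounds or DMSO only, incubate 17 hrs at 37C under 5% CO2, and are loaded with CCF4-AM for beta-lactamase FRET measurement.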
Background: qHTS replaces the single test concentration by a dilution series.

Assay [2] is described as follows: qHTS assay to identify small molecule agonists of H2AX - cell viability counter screen (AID 1224847; calls by dose curve; note: nearly all actives have a fitted effect of over 30% in size; note: potency is the fitted concentration of half-maximal effect). The essentials:
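Cells plated first: CHO-K1, 1000 per well in 10% FBS medium, incubated overnight at 37C. Then 15-point compound titration added (final DMSO 0.76%) for 3 hr. Finally CellTiter-Glo added and luminescence read.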

Assay [3] is described as follows: qHTS RealTime-Glo MT Cell Viability Assay in HepG2 cells - 24 hour (AID 1224867). Note: nearly all actives have a fitted effect of over 50% in size. The essentials: (§1)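 qHTS, HepG2, 600 cells/well, RealTime-Glo (NanoLuc + prosubstrate) added with cells; 5 h preincubation; DMSO compound addition; 37 C; luminescence at 0/8/16/24/32/40 h.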
The nature of assay [4]: qHTS RealTime-Glo MT Cell Viability Assay in HEK293 cells - 32 hour (AID 1224868). Note: nearly all actives have a fitted effect of over 50% in size. Note: potency is the fitted concentration of half-maximal effect. In short, it runs like this: (§2)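 Assay medium contained NanoLuc luciferase plus cell-permeant prosubstrate, added with HEK293 cells at 600 cells/well. After 5 h at 37 C/5% CO2 compounds were added; plates stayed at 37 C for 40 h with serial luminescence reads.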
Assay [5] can be described thus: A CellTox Green Cytotoxicity Assay to monitor cytotoxicity in HEK293 cells - 0 hour (AID 1224869). Note: nearly all actives have a fitted effect of over 50% in size. The essentials:
(§3)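 Tox21 screen in HEK293: membrane-impermeant cyanine dye fluoresces on binding dead-cell DNA; compound pinned 5 h post-seeding, plates held at 37 C, signal read repeatedly through 40 h.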

The nature of assay [6]: qHTS RealTime-Glo MT Cell Viability Assay in HepG2 cells - 40 hour (AID 1224870). Note: nearly all actives have a fitted effect of over 50% in size. The essentials: (§4)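 Real-time viability: cells seeded at 600 per well together with NanoLuc and cell-permeant prosubstrate, compounds added after 5 h incubation. Luminescence tracked at 0, 8, 16, 24, 32 and 40 h of exposure.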
A short description of assay [7]: A CellTox Green Cytotoxicity Assay to monitor cytotoxicity in HEK293 cells - 40 hour (AID 1224871). Note: nearly all actives have a fitted effect of over 45% in size. The essentials:
as §3

A short description of assay [8]: qHTS RealTime-Glo MT Cell Viability Assay in HEK293 cells - 16 hour (AID 1224872). Note: nearly all actives have a fitted effect of over 50% in size. Note: potency is the fitted concentration of half-maximal effect. The essentials: as §2
The nature of assay [9]: qHTS RealTime-Glo MT Cell Viability Assay in HepG2 cells - 8 hour (AID 1224873). Note: nearly all actives have a fitted effect of over 55% in size. The essentials:
as §4

A short description of assay [10]: qHTS RealTime-Glo MT Cell Viability Assay in HEK293 cells - 40 hour (AID 1224874). Note: nearly all actives have a fitted effect of over 50% in size. Note: potency is the fitted concentration of half-maximal effect. The conditions noted are these: RealTime-Glo luminescence; max response: stronger effect = lower value. In short, it runs like this:
(§5)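 HEK293 + NanoLuc + prosubstrate, 600 cells/well; 5 h, 37 C/5% CO2; compound 23 nL in DMSO by pintool; 37 C; luminescence read at 0, 8, 16, 24, 32 and 40 h time points.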

Assay [11] can be described thus: A CellTox Green Cytotoxicity Assay to monitor cytotoxicity in HEK293 cells - 24 hour (AID 1224875). Note: nearly all actives have a fitted effect of over 45% in size. In short, it runs like this:
as §3

The nature of assay [12]: A CellTox Green Cytotoxicity Assay to monitor cytotoxicity in HepG2 cells - 16 hour (AID 1224876). Note: nearly all actives have a fitted effect of over 45% in size. In short, it runs like this: (§6)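 Measurements at 0, 8, 16, 24, 32 and 40 h of treatment captured CellTox Green fluorescence in HepG2 cells that had been co-plated with reagent and preincubated 5 h at 37 C/5% CO2.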
Assay [13] in a line: qHTS RealTime-Glo MT Cell Viability Assay in HepG2 cells - 32 hour (AID 1224877). Note: nearly all actives have a fitted effect of over 55% in size. The essentials:
as §1

A short description of assay [14]: A CellTox Green Cytotoxicity Assay to monitor cytotoxicity in HepG2 cells - 24 hour (AID 1224878). Note: nearly all actives have a fitted effect of over 45% in size. In short, it runs like this:
as §6

Assay [15] in a line: A CellTox Green Cytotoxicity Assay to monitor cytotoxicity in HepG2 cells - 40 hour (AID 1224879). Note: nearly all actives have a fitted effect of over 40% in size. In short, it runs like this:
as §6

Assay [16] is described as follows: qHTS RealTime-Glo MT Cell Viability Assay in HEK293 cells - 0 hour (AID 1224880). In short, it runs like this: as §5
The nature of assay [17]: A CellTox Green Cytotoxicity Assay to monitor cytotoxicity in HEK293 cells - 32 hour (AID 1224881). Note: nearly all actives have a fitted effect of over 40% in size. In short, it runs like this:
as §3

Assay [18] is described as follows: A CellTox Green Cytotoxicity Assay to monitor cytotoxicity in HepG2 cells - 0 hour (AID 1224882). Note: nearly all actives have a fitted effect of over 35% in size. In short, it runs like this: as §6
Assay [19] in a line: qHTS assay to identify small molecule agonists of the estrogen related receptor (ERR) signaling pathway from Tox21 library (AID 1224849; calls by dose curve; note: nearly all actives have a fitted effect of over 15% in size). The conditions noted are these: ERR reporter cell line, ONE-Glo luciferase, 18 h; at 92.4 µM (top of the series) unless noted. The essentials: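 Tox21 compounds tested for ERR agonism in an NTP reporter cell line: 18 h treatment at 37 C, then ONE-Glo luminescence.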

The record followed here is PubChem BioAssay (Tox21).

Unmarked numbers belong to inactive results. Records with an inconclusive call do not appear. Calls of active or inactive are those of the source. Unless noted, calls come from the whole dose curve; as a rule, active = well fitted curve in the direction sought with a large enough effect in the repeat runs; inconclusive = weak or mixed curves; inactive = no such curve, though single readings can be large; an effect the other way counts as inactive or inconclusive.
% is set by controls: 0 for no effect and ±100 for the full control effect.

In the case of `CC(=O)c1ccc(-c2ccccc2)cc1`, the outcome in assay [1] was inactive. Besides, the Potency result in assay [2], in assay [3], in assay [4], in assay [5], in assay [6] and in [7] was “inactive” in each case. Besides, the Potency result in assay [8], in assay [9], in [11], in assay [12], in assay [13] and in [14] was “inactive” each time. The Potency entry in [15], in assay [16], in assay [17] and in [18] was “inactive” throughout. For the same molecule, the max response in [10] was -11.1%.

`N#Cc1ccccc1N`: the outcome in [1] was inactive. Besides, the Potency result in assay [2], in assay [3], in [4], in [5], in [6] and in assay [7] was “inactive” each time. The Potency entry in assay [8], in assay [9], in assay [11], in [13], in assay [14] and in assay [15] was “inactive” throughout. Further, the Potency result in assay [16] and in assay [17] was “inactive” throughout. For the same molecule, the activity change, positive = activation in assay [19] is -12.6%. Besides, the max response in assay [10] is 0.901%.

With `CCCCCCCCCBr`, the molecule was called inactive in [1]. Further, the Potency entry in [2], in [3], in assay [4], in assay [5], in assay [6] and in assay [7] was “inactive” throughout. In addition, the Potency entry in [8], in assay [9], in [11], in [12], in [13] and in [14] was “inactive” throughout. Moreover, the Potency result in assay [15], in assay [16], in [17] and in assay [18] was “inactive” throughout. In [10], the max response was -6.03%.

Consider `CCOP(=S)(OCC)SCS(=O)(=O)C(C)(C)C`, for which the molecule was classed as inactive in [1]. The Potency result in assay [2], in [3], in [4], in assay [5], in assay [6] and in assay [7] was “inactive” each time. The Potency entry in assay [8], in [9], in assay [11], in assay [12], in [13] and in [14] was “inactive” each time. For the same molecule, the Potency result in assay [16], in assay [17] and in assay [18] was “inactive” throughout. In assay [10], the max response is -15.1%.

As for `N#CCCSCCC#N`, the molecule was called inactive in assay [1]. In addition, the Potency result in assay [2], in assay [3], in [4], in assay [5], in assay [6] and in assay [7] was “inactive” each time. Besides, the Potency result in assay [8], in [9], in assay [11], in assay [12], in assay [13] and in assay [14] was “inactive” each time. In addition, the Potency result in [15], in assay [16], in assay [17] and in assay [18] was “inactive” throughout. The max response in assay [10] is 8.18%.

In the case of `C=COCCCl`, the molecule was called inactive in assay [1]. For the same molecule, the Potency entry in assay [2], in assay [3], in [4], in assay [5], in assay [6] and in assay [7] was “inactive” in each case. For the same molecule, the Potency result in assay [8], in assay [9], in assay [11], in [12], in assay [13] and in assay [14] was “inactive” in each case. The Potency result in [16] and in assay [18] was “inactive” throughout. In addition, the activity change, positive = activation in [19] was 14.7%. Further, the max response in assay [10] is 15.2%.

Take `CCCSP(=O)(OCC)SCCC`: the outcome in [1] was inactive. Moreover, the Potency result in assay [2], in assay [3], in [4], in assay [5], in assay [6] and in assay [7] was “inactive” each time. The Potency entry in assay [8], in assay [9], in assay [11], in [12], in assay [13] and in assay [14] was “inactive” in each case. Moreover, the Potency entry in assay [15] and in assay [16] was “inactive” in each case. The max response in [10] was -0.268%.

On to `CC(C)OS(C)(=O)=O`, for which the result in [1] was inactive. Also, the Potency entry in assay [2], in assay [3], in assay [4], in [5], in [6] and in assay [7] was “inactive” each time. In addition, the Potency entry in assay [8], in assay [9], in assay [11], in [12], in assay [13] and in assay [14] was “inactive” throughout. Also, the Potency entry in assay [16], in assay [17] and in [18] was “inactive” throughout. In addition, in [10], the max response was 0.77%.

`CC(C)CBr`: the molecule was called inactive in [1]. The Potency result in assay [2], in [3], in [4], in [5], in assay [6] and in [7] was “inactive” each time. Further, the Potency result in assay [8], in [9], in assay [11], in assay [12], in assay [14] and in assay [15] was “inactive” in each case. Besides, in [16], the Potency entry was “inactive”. Further, the activity change, positive = activation in assay [19] is 2.25%.

`C[C@]12Cc3nonc3C[C@@H]1CC[C@@H]1[C@@H]2CC[C@@]2(C)[C@H]1CC[C@]2(C)O`: the molecule was classed as inactive in assay [1]. Also, the Potency was 49.2 µM (active) in [2], 21.3 µM (active) in assay [4], 19 µM (active) in assay [8] and 19 µM (active) in [10]. Further, the activity change, positive = activation in assay [19] was -58.3% [at 42.5 µM]. In addition, the Potency result in assay [3], in assay [5], in assay [6], in assay [9], in assay [11] and in assay [12] was “inactive” in each case. The Potency result in [13], in assay [14], in assay [15], in assay [16], in [17] and in assay [18] was “inactive” each time.

As to `O=C1NCN(c2ccccc2)C12CCN(CC1COc3ccccc3O1)CC2` (centres undefined), the molecule was classed as inactive in assay [1]. Besides, the Potency result in assay [2], in [5], in [6], in assay [7], in assay [11] and in [12] was “inactive” each time. Also, the Potency entry in assay [13], in assay [14], in assay [15], in [16], in [17] and in assay [18] was “inactive” in each case. In [19], the activity change, positive = activation was 0.381% [at 42.5 µM].

Turning to `O=[N+]([O-])c1cc([N+](=O)[O-])c2ccccc2c1`, in assay [1], the molecule was classed as inactive. Further, the Potency result in assay [2], in assay [4], in assay [6], in assay [8], in [15] and in [16] was “inactive” each time. Moreover, in assay [18], the Potency entry was “inactive”. Further, in assay [19], the activity change, positive = activation was -17.9%. Besides, the max response in [10] was 4.65%.

As for `COc1ccc([N+](=O)[O-])cc1O`, the molecule was classed as inactive in assay [1]. Further, the Potency result in assay [2], in assay [3], in assay [4], in assay [5], in [6] and in assay [7] was “inactive” throughout. The Potency result in assay [8], in [9], in [11], in [12], in [13] and in assay [14] was “inactive” throughout. Besides, the Potency entry in [16], in [17] and in assay [18] was “inactive” each time. In addition, the max response in [10] is 1.5%.

In the case of `N#CCCO`, the outcome in [1] was inactive. Moreover, the Potency entry in [2], in assay [3], in assay [4], in [5], in [6] and in assay [7] was “inactive” each time. The Potency result in [8], in assay [9], in assay [11], in [12], in assay [13] and in assay [14] was “inactive” in each case. Besides, the Potency entry in assay [15] and in assay [16] was “inactive” each time. In [10], the max response is 5.8%.

For `Cc1cc(C(F)(C(F)(F)F)C(F)(F)F)ccc1NC(=O)c1cccc(I)c1C(=O)NC(C)(C)CS(C)(=O)=O`, the molecule was classed as inactive in assay [1]. In addition, the Potency entry in assay [2], in [3], in assay [5], in [6], in [7] and in assay [8] was “inactive” throughout. In addition, the Potency result in assay [9], in [11], in [13], in [14], in assay [15] and in assay [16] was “inactive” each time. Also, the Potency entry in assay [17] and in assay [18] was “inactive” each time. Besides, the activity change, positive = activation in assay [19] is -22.4% [at 42.5 µM].
